We go through 13 molecules from PubChem BioAssay (NCATS).

Records with an inconclusive call do not appear. A call without a number means that no potency is given here. Calls of active or inactive are those of the source. Calls follow the shape of the dose curve; as a rule, active = well fitted cell-killing curve with a large enough effect; inconclusive = small, poorly fitted or top-dose-only effect, or effect the other way; inactive = flat fitted curve, though single readings scatter.

In the assay the test system is Tov-21-G. The assay is described as follows: Primary qHTS to identify gynecologic anti-cancer compounds using libraries of approved drugs and bioactive compounds (AID 1345084). Also: nearly all actives have a fitted effect of over 55% in size. The note with it: Gynecologic cancer cell panel viability, ATPlite luminescence, 48 h; series mostly up to 57.5 µM. Put shortly: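 Five-concentration response, 48 h; readout is ATP-driven luciferase luminescence.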
Take `COC(=O)CC(C)(O)CC(=O)OCc1ccc(O[C@@H]2O[C@H](CO)[C@@H](O)[C@H](O)[C@H]2O)cc1` (stereo partly drawn): the Potency entry was “inactive”. For the molecule `CC[C@@H](O)C[C@@H]1C(C)=C[C@@H]2CCCC[C@@H]2[C@@]1(C)C(=O)O`, the Potency entry was “inactive”. Consider `C=C1CCC2C(C)(C(=O)O)CCCC2(C)C1CC/C(=C\CO)CO` (stereo not drawn), for which the Potency result was “inactive”. Same read-out and setting: to `Cc1oc2ccccc2c1CNC(=O)NCc1cccs1` belongs “inactive”; to `CCC(C)C(=O)OC1CC(C)C=C2C=CC(C)C(CCC(O)CC(O)CC(=O)O)C21` (stereo not drawn), “inactive”. `C[C@]12C=C[C@@]3(CCC4[C@](C)(CO)CCC[C@@]4(C)C3CC1)C2` (stereo partly drawn): the Potency entry is “inactive”. As for `CC(C)CC1NC(=O)C(C)NC(=O)C(CC(C)C)OC(=O)CCCNC1=O` (stereo not drawn), the Potency result is “inactive”. On to `COC1/C=C/C(C)(O)C(SCC(N)C(=O)O)CC(=O)OC(C)C(C)CC/C=C/1C` (stereo not drawn), for which the Potency entry is “inactive”. With `CC/C=C\CC1C(=O)C=CC1(CCCCCCCC(=O)O)OC(C)=O` (stereo not drawn), the Potency entry was “inactive”. In the case of `CC1OC(OC2C(C)OC(OC3C(O)C(CO)OC(O[C@H]4CC[C@@]5(C)C(CC[C@]6(C)C5CC=C5C7[C@@H](C)[C@H](C)CC[C@]7(C(=O)O)CC[C@]56C(=O)O)C4(C)C)C3O)C(O)C2O)C(O)C(O)C1O` (stereo partly drawn), the activity change, negative = cytotoxicity was -0.483% [at 11.6 µM] (inactive). For `C[C@@H]1O[C@@H](OC[C@H]2O[C@@H](OC(CCCCc3ccc(O)cc3)CCc3ccc(O)cc3)[C@H](O)[C@@H](O)[C@@H]2O)[C@H](O)[C@H](O)[C@H]1O` (stereo partly drawn), the Potency entry was “inactive”. As to `CC(c1ncncc1F)C(O)(Cn1cncn1)c1ccc(F)cc1F` (stereo not drawn), the Potency result is “inactive”. In the case of `CC1(C=O)CC[C@]2(C(=O)O[C@@H]3O[C@H](CO)[C@@H](O)[C@H](O)[C@H]3O)CC[C@]3(C)C(=CCC4[C@@]5(C)C[C@H](O)[C@H](O[C@@H]6OC[C@@H](O)[C@H](O)[C@H]6O)[C@@](C)(CO)C5CC[C@]43C)C2C1` (stereo partly drawn), the activity change, negative = cytotoxicity was -1.76% [at 11.6 µM] (inactive).
